Several values for one entry are separate records, joined by “and”; a condition that tells them apart may be missing. Equal values may be shown once. Compounds without any hit were thinned out: in the full panel of roughly 83,000, 20% have a hit.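 Testing used 96-well plates and a 48-hour single-concentration exposure. Example: -40 means 40% of the starting cells died.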 Some structures have more than one record in an assay (separate samples or runs), and their calls can disagree. Activity calls are given as the source filed them. Rule for the calls: active = growth percent below 10; inactive = the rest.
Tests used:
Assay in all cases: NCI-60 one-dose screen, 48 h (100 = growth as untreated, 0 = no growth, -100 = all killed)
Conditions in all cases: 10 µM unless noted
SR leukemia = test system: SR leukemia
RPMI-8226 leukemia = test system: RPMI-8226 leukemia
OVCAR-8 ovarian = test system: OVCAR-8 ovarian
OVCAR-5 ovarian = test system: OVCAR-5 ovarian
OVCAR-4 ovarian = test system: OVCAR-4 ovarian
SK-OV-3 ovarian = test system: SK-OV-3 ovarian
OVCAR-3 ovarian = test system: OVCAR-3 ovarian
HS 578T breast = test system: HS 578T breast
NCI/ADR-RES ovarian = test system: NCI/ADR-RES ovarian
IGROV1 ovarian = test system: IGROV1 ovarian

Compound | growth (SR leukemia) | growth (RPMI-8226 leukemia) | growth (OVCAR-8 ovarian) | growth (OVCAR-5 ovarian) | growth (OVCAR-4 ovarian) | growth (SK-OV-3 ovarian) | growth (OVCAR-3 ovarian) | growth (HS 578T breast) | growth (NCI/ADR-RES ovarian) | growth (IGROV1 ovarian)
CN(C)CCC(=O)c1ccc(Cl)cc1 | 110% (inactive) | 75.4% (inactive) and 58% (inactive) | 110% (inactive) and 105% (inactive) | 117% (inactive) and 113% (inactive) | 105% (inactive) and 118% (inactive) | 108% (inactive) | 115% (inactive) and 113% (inactive) | 112% (inactive) | 114% (inactive) and 104% (inactive) | –
COc1ccccc1/C=N\N=C(N/N=C/c1ccccc1OC)N/N=C/c1ccccc1OC | 19.9% (inactive) and 19.6% (inactive) | 26.7% (inactive) and -8.79% (active) | 69% (inactive) and 23.3% (inactive) | 94.6% (inactive) and 52.1% (inactive) | 29.2% (inactive) | 73.7% (inactive) and 49.8% (inactive) | -6.91% (active) and 19.3% (inactive) | 99.5% (inactive) and 33.8% (inactive) | 45.4% (inactive) and 19.1% (inactive) | –
CNC(=O)c1ccc(C)c(-n2c(C)cc(OCc3ccc(F)cc3F)c(Br)c2=O)c1 | 64.9% (inactive) and 85.9% (inactive) | 48.2% (inactive) and 74% (inactive) | 70.3% (inactive) and 86.8% (inactive) | 77.1% (inactive) and 86.2% (inactive) | 73.7% (inactive) and 84.9% (inactive) | – | 85.1% (inactive) and 101% (inactive) | 103% (inactive) | 80.5% (inactive) and 80.7% (inactive) | 84.6% (inactive) and 92% (inactive)
COC(=O)[C@H]1CCCN1C(=O)C1CCCN1C(=O)[C@@H](Cc1ccccc1)NC(=S)Nc1cc(C(F)(F)F)cc(C(F)(F)F)c1 (stereo partly drawn) | 95.2% (inactive) and 67.5% (inactive) | 109% (inactive) and 66.2% (inactive) | 100% (inactive) and 87% (inactive) | 98.9% (inactive) and 90.4% (inactive) | 104% (inactive) and 80.7% (inactive) | – | 111% (inactive) and 77.1% (inactive) | 105% (inactive) and 98.2% (inactive) | 109% (inactive) and 93.9% (inactive) | 123% (inactive) and 69.8% (inactive)
CN(Cc1ccccc1)Cc1ccccc1 | 105% (inactive) | 110% (inactive) | 117% (inactive) | 103% (inactive) | 113% (inactive) | 113% (inactive) | 106% (inactive) | 108% (inactive) | 102% (inactive) | –
c1ccc2c(CC3=NCCN3)cccc2c1 | 101% (inactive) | 104% (inactive) and 97.2% (inactive) | 98% (inactive) and 101% (inactive) | 97.7% (inactive) and 108% (inactive) | 108% (inactive) and 110% (inactive) | 105% (inactive) and 107% (inactive) | 117% (inactive) and 116% (inactive) | 107% (inactive) and 99.6% (inactive) | 101% (inactive) and 105% (inactive) | –
Nc1cc(-c2cccc(OC(F)(F)F)c2)nc2ccc(N3CCCC3)cc12 | -22.2% (active) and -23.6% (active) and -23.8% (active) | 4.74% (active) and 17.6% (inactive) and 10.6% (inactive) | 11.4% (inactive) and 13.7% (inactive) and 7.39% (active) | 31.7% (inactive) and 38.4% (inactive) and 30.1% (inactive) | 52.5% (inactive) and 55.2% (inactive) and 56.6% (inactive) | – | 4.65% (active) and 2.53% (active) and -33% (active) | -0.422% (active) and 13.7% (inactive) and 27.5% (inactive) | 5.44% (active) and 3.14% (active) and 11.7% (inactive) | 23.7% (inactive) and 25.6% (inactive) and 24.4% (inactive)
O=C(O)CSCc1nc2ccccc2[nH]1 | 96.5% (inactive) | 94% (inactive) | 113% (inactive) | 110% (inactive) | 107% (inactive) | 113% (inactive) | 106% (inactive) | 102% (inactive) | 101% (inactive) | –
CC1=C(/C=C/C(C)=C/C=C/C(C)=C/C(=O)O)C(C)(C)CCC1 | 68.5% (inactive) and 87.1% (inactive) and 68.1% (inactive) | 31.4% (inactive) and 4.62% (active) and 31.1% (inactive) | 87% (inactive) and 89.2% (inactive) | 120% (inactive) and 110% (inactive) | 86.9% (inactive) and 92% (inactive) and 85% (inactive) | – | 88.2% (inactive) and 95% (inactive) and 107% (inactive) | 77.1% (inactive) and 97.4% (inactive) and 75.8% (inactive) | 90.9% (inactive) and 95% (inactive) | 99.5% (inactive) and 96% (inactive) and 75.9% (inactive)
Nc1ccccc1Nc1ccccc1 | 68.2% (inactive) and 72.1% (inactive) | 42.3% (inactive) and 29.1% (inactive) | 95.7% (inactive) and 92.3% (inactive) | 129% (inactive) and 115% (inactive) | 93.7% (inactive) and 88.9% (inactive) | – | 79.8% (inactive) and 57% (inactive) | 89.1% (inactive) and 102% (inactive) | 88% (inactive) and 84.7% (inactive) | 100% (inactive) and 109% (inactive)
CN(C)c1ccc(C(Cc2ccc3ccccc3n2)Cc2ccc3ccccc3n2)cc1 | 39.5% (inactive) and 71% (inactive) | 25.4% (inactive) and 51.4% (inactive) | 46.5% (inactive) and 91.9% (inactive) | 58.7% (inactive) and 88.9% (inactive) | 45.5% (inactive) and 79.8% (inactive) | 77.5% (inactive) and 99.6% (inactive) | 55.2% (inactive) and 79.8% (inactive) | 70% (inactive) and 93% (inactive) | 37.5% (inactive) and 76.3% (inactive) | –
ClC/C=C/CSc1ncnc2nc[nH]c12 | 74.4% (inactive) | 98.7% (inactive) | 106% (inactive) | 112% (inactive) and 104% (inactive) | 108% (inactive) and 99% (inactive) | 95% (inactive) and 107% (inactive) | 119% (inactive) and 114% (inactive) | – | 106% (inactive) and 108% (inactive) | –
O=C(Nc1ccc([N+](=O)[O-])cc1Cl)c1cc(Cl)ccc1O | -3.74% (active) | -31.8% (active) and 1.92% (active) | -20.6% (active) and 5.74% (active) | 23.6% (inactive) and 41.7% (inactive) | 22.6% (inactive) and 17.4% (inactive) | 4.16% (active) and 12.8% (inactive) | -10.7% (active) and -2.45% (active) | -6.4% (active) and -20.7% (active) | -26.7% (active) and -15.9% (active) | –
COc1cc2c(c(OC)c1OC)-c1ccc(OC)c(=O)cc1[C@@H](NC(C)=O)CC2 | 4.98% (active) and 2.6% (active) and 5.4% (active) | 9.21% (active) and 2.34% (active) | 10.3% (inactive) and 14.4% (inactive) | 47.5% (inactive) and 20.8% (inactive) and 31.2% (inactive) | 48.4% (inactive) and 57.7% (inactive) and 56.4% (inactive) | – | -57.4% (active) and -0.335% (active) and -49% (active) | 42.6% (inactive) and -0.967% (active) and 55.1% (inactive) | 0.46% (active) and 8.85% (active) and -20.9% (active) | 16.5% (inactive) and 15.3% (inactive)
COc1cc(C(=O)N/N=C/c2ccc(N(C)C)cc2)cc(OC)c1OC | 6.85% (active) | 19.6% (inactive) | 21.2% (inactive) | 44.5% (inactive) | 61.7% (inactive) | 10.9% (inactive) | -11.7% (active) | 46.4% (inactive) | -40.1% (active) | –
CN(C)c1ccc(C(=C2C=CC(=[N+](C)C)C=C2)c2ccccc2Cl)cc1 | -38.3% (active) | -22.6% (active) | -77.5% (active) and -77.8% (active) | -27.8% (active) and -93.8% (active) | 4.46% (active) and -27% (active) | -38.7% (active) and -32.4% (active) | -88.9% (active) and -91.4% (active) | -37.3% (active) and -21.2% (active) | 23.2% (inactive) and 9.87% (active) | –
